Assay [1] can be described thus: compound effects on lung adenocarcinoma cell viability – A549, calcein-AM fluorescence, 48 h, basal, profiling panel (AID 1162). Further: test concentration not given here. The note with it: higher = more signal.
Assay [2] is described as follows: compound effects on differentiated 3T3-L1 adipocyte viability – cell-based, 3T3-L1 adipocytes, calcein-AM fluorescence, 48 h, basal, profiling panel (AID 1163). Further: test concentration not given here. The note with it: 3T3-L1 adipocytes viability, higher = more signal.
Assay [3] in a line: compound effects on hepatocellular carcinoma cell viability – HepG2, calcein-AM fluorescence, 48 h, basal, profiling panel (AID 1164). Further: test concentration not given here. The note with it: higher = more signal.
A short description of assay [4]: compound effects on multiple myeloma cell viability – MM1S, calcein-AM fluorescence, 48 h, basal, profiling panel (AID 1165).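 Further: viability of MM1S multiple myeloma cells under basal unstimulated conditions; test concentration not given here.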 The note with it: higher = more signal.
Assay [5] can be described thus: calcein-AM signal in unstimulated myeloma cells – cell-based, calcein-AM fluorescence, 48 h, PK04 Diversity Set, profiling panel (AID 1166).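 Further: cells grown under basal conditions without added stimulus; test concentration not given here.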 The note with it: RPMI8226 myeloma viability, higher = more signal.
The nature of assay [6]: JC-1 mitochondrial signal, unstimulated HepG2 cells – cell-based, JC-1 fluorescence, 24 h, 100 nL compound, profiling panel (AID 1167). Further: test concentration not given here. The note with it: HepG2 mitochondrial potential, higher = more signal.
Assay [7] is described as follows: JC-1 mitochondrial signal, unstimulated adipocytes – cell-based, JC-1 fluorescence, 3T3-L1 adipocytes, 24 h, 100 nL compound, profiling panel (AID 1168). Further: test concentration not given here. The note with it: JC-1 mitochondrial fluorescence, higher = more signal, called active from +8 up or from −8 down.
The nature of assay [8]: JC-1 mitochondrial signal, unstimulated myeloma cells – cell-based, JC-1 fluorescence, RPMI8226, 24 h, 100 nL compound, profiling panel (AID 1169). Further: test concentration not given here. The note with it: JC-1 mitochondrial potential fluorescence, higher = more signal.
Assay [9] can be described thus: JC-1 mitochondrial signal, unstimulated MM1S myeloma – cell-based, JC-1 fluorescence, 24 h, 100 nL compound, profiling panel (AID 1170). Further: test concentration not given here. The note with it: MM1S mitochondrial potential, higher = more signal.
Assay [10] in a line: resazurin metabolic signal in A549 cells – cell-based, resazurin fluorescence, 24 h, PK04 Diversity Set, profiling panel (AID 1171). Further: test concentration not given here. The note with it: A549 viability, higher = more signal, called active from +8 up or from −8 down. (In general: Alamar Blue is a resazurin reagent that responds to reducing activity.)
The nature of assay [11]: resazurin metabolic signal in HepG2 cells – cell-based, resazurin fluorescence, 24 h, PK04 Diversity Set, profiling panel (AID 1172). Further: test concentration not given here. The note with it: HepG2 viability, higher = more signal.
Assay [12] in a line: budding yeast growth changes without added modifier – OD600, strain BY4716, 24 h, basal condition, primary screen (AID 1173). The note with it: S. cerevisiae BY4716 growth, OD600, 24 h; higher = more signal, called active from +8 up or from −8 down.
The nature of assay [13]: viability profiling in MM1S myeloma cells – cell-based, resazurin fluorescence, basal, 24 h, PK04 Diversity Set, profiling panel (AID 1174). Further: test concentration not given here. The note with it: higher = more signal, called active from +8 up or from −8 down.
The target in assay [14] is Dihydroorotate dehydrogenase (quinone), mitochondrial (Plasmodium falciparum (isolate 3D7)) (UniProt Q08210). As to the kind of experiment: inhibition of P. falciparum DHODH – biochemical, C-terminal His tag, absorbance 600 nm, primary screen (AID 1175).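 Further: recombinant parasite enzyme with a five histidine tag at its C terminus; test concentration not given here.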 The note with it: PfDHODH enzyme, DCIP absorbance 600 nm; higher = more signal, called active from +8 up or from −8 down.

Assay [15] in a line: inhibition of PAO1 biofilm formation – strain PAO1, LB-PBS medium, absorbance 600 nm, primary screen (AID 1176). Further: test concentration not given here. The note with it: P. aeruginosa PAO1 growth/biofilm, A600, 12 h; higher = more signal.
A short description of assay [16]: growth modulation of vineyard yeast isolate – strain RM11-1a, OD600, basal, 24 h, primary screen (AID 1177).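 Further: cultures grown under basal conditions with no added stressor; test concentration not given here.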 The note with it: S. cerevisiae RM11-1a growth, OD600, 24 h; higher = more signal, called active from +8 up or from −8 down.
Assay [17] is described as follows: growth of efflux-deficient E. coli DRC39 – strain DRC39, OD650, 24 h, E. coli filamentation inducers, primary screen (AID 1178).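 Further: growth measured as culture turbidity by optical density at 650 nm; test concentration not given here.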 The note with it: E. coli DRC39 acrAB, higher = more signal, called active from +8 up or from −8 down.
A short description of assay [18]: growth of efflux-deficient E. coli DRC39 – strain DRC39, OD650, 48 h, E. coli filamentation inducers, primary screen (AID 1179).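 Further: screen aims at cell division blockers that make cells filament.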 The note with it: E. coli DRC39 delta-acrAB growth, higher = more signal, called active from +8 up or from −8 down.
Assay [19] in a line: viability profiling in RPMI8226 myeloma cells – cell-based, resazurin fluorescence, basal, 24 h, PK04 Diversity Set, profiling panel (AID 1180).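 Further: RPMI8826 multiple myeloma cell line at 5000 cells per well; test concentration not given here.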 The note with it: higher = more signal.
Assay [20] deals with E3 ubiquitin-protein ligase XIAP (Homo sapiens) (UniProt P98170). Briefly: small molecules binding XIAP protein – biophysical, small-molecule microarray, fluorescence 635 nm, primary screen (AID 1181).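 Further: score merges 667 nm emission and signal to noise over triplicate slides.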 The note with it: higher = more signal.

Activity calls are given as the source filed them. Unless noted, how the calls were made is not given here.

Chain of Dihydroorotate dehydrogenase (quinone), mitochondrial (Plasmodium falciparum (isolate 3D7)) (Q08210 whole entry, looked up): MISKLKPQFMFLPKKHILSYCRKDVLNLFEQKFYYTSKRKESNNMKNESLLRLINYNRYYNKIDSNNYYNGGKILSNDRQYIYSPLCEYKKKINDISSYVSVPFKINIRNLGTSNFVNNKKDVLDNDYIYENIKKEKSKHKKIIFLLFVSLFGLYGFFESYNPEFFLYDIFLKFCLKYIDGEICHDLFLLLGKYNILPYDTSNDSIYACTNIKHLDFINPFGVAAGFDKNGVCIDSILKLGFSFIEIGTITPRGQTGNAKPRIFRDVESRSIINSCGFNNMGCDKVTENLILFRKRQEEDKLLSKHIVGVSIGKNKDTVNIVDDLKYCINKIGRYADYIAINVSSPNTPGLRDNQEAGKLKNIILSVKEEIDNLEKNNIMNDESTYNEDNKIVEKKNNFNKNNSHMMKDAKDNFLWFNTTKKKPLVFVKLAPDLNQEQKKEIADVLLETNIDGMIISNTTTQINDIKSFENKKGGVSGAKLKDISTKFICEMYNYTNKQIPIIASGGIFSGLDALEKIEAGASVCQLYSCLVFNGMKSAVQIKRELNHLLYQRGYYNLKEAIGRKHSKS
Chain of E3 ubiquitin-protein ligase XIAP (Homo sapiens) (P98170 whole entry, looked up): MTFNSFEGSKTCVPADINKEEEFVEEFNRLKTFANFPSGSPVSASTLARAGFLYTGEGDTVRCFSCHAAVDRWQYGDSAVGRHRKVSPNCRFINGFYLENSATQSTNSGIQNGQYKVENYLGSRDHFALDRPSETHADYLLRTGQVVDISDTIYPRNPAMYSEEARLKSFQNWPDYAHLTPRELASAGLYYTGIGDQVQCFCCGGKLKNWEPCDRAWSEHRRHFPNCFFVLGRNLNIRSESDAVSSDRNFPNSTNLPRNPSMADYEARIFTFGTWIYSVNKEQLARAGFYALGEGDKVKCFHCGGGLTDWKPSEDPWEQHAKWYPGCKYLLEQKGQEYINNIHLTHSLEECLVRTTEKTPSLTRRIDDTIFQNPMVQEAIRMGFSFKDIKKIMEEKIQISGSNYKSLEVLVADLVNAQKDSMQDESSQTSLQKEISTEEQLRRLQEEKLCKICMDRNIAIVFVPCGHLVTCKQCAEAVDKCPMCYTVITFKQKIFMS

Consider `COc1ccccc1CN1C(=O)c2ccccc2[C@](Cc2ccccc2I)(C(=O)NCCCN(C)C)[C@@H]1c1ccc(CO)cc1`, for which the z-score in [1] was -4.38; in assay [2], -0.247; in [3], -5.12; in assay [4] it was -3.81; in assay [5], -4.39; in assay [6] it was -3.01. The z-score is 1.29 (inactive) in [7]; -1.03 in [8]; -2.23 in [9]; -7.15 (inactive) in assay [10]; -6.49 in assay [11]; -10.3 (active) in assay [12]. Also, the z-score in [13] is -9.07 (active); in [15] it was 1.57 (inactive); in assay [16], -0.133 (inactive); in assay [17] it was -1.17 (inactive); in assay [18], -2.71 (inactive); in [19] it was -6.58. For the same molecule, the composite z-score is -0.572 (inactive) in assay [14] and -0.175 in assay [20].
As for `COCCOC(=O)N1C(=O)[C@@]2(c3cc(C#CCCO)ccc31)[C@H](C(=O)N1CCN(c3ncccn3)CC1)[C@H]1C(=O)O[C@H](c3ccccc3)[C@H](c3ccccc3)N1[C@@H]2c1ccc(O)cc1`, the z-score was 1.61 in assay [1]; 0.222 in assay [2]; 1.54 in assay [3]; 0.14 in assay [4]; 0.0881 in assay [5]; -0.141 in assay [6]. Moreover, the z-score was 0.339 (inactive) in assay [7]; -0.614 in assay [8]; -1.07 in [9]; 0.249 (inactive) in [10]; -0.335 in assay [11]; -0.142 (inactive) in assay [12]. For the same molecule, the z-score in assay [13] was 0.359 (inactive); in assay [15] it was 1.85 (inactive); in assay [16], 0.135 (inactive); in [17] it was 0.947 (inactive); in [18], 1.6 (inactive); in [19], 0.818. The composite z-score in [14] is -1.22 (inactive); in assay [20], -0.031.
With `CC(C)N1CC=CC23O[C@@H]4C=CCCOC(=O)C4[C@H]2C(=O)N(CCCCCO)[C@@H]3C1=O` (stereo not given in full), the z-score in [1] was -0.211; in [2], -0.288; in assay [3], 1.28; in assay [4], 1.57; in assay [5] it was 1.7; in assay [6] it was 0.77. For the same molecule, the z-score in [7] was 1.19 (inactive); in assay [8] it was 0.0326; in assay [9], -1.08; in [10], 0.846 (inactive); in [11], 0.613; in [12], 0.848 (inactive). In addition, the z-score in assay [13] is 0.988 (inactive); in [15] it was 0.0126 (inactive); in assay [16], 0.581 (inactive); in [17], 1.01 (inactive); in [18], 0.798 (inactive); in assay [19], 1.42. The composite z-score in [14] is -0.727 (inactive); in assay [20], 0.0684.
In the case of `CC(C)C[C@@H]1NC(=O)C([C@@H](C)OCc2ccccc2)NC(=O)[C@@]23C(=O)N[C@@H](Cc4ccccc4)C2[C@H](C)[C@@]2(C)O[C@H]2C3/C=C/CC/C=C/CNC1=O` (stereo not given in full), the z-score was -0.638 in assay [1]; 1.58 in assay [2]; 0.0538 in assay [3]; -1.31 in [4]; -2.32 in assay [5]; 2 in [6]. Further, the z-score in assay [7] was 0.17 (inactive); in assay [8], -0.478; in assay [9], -0.638; in [10], -0.785 (inactive); in assay [11] it was 0.536; in [12], -1.78 (inactive). Besides, the z-score was -0.0218 (inactive) in assay [13]; 0.261 (inactive) in assay [15]; -0.435 (inactive) in assay [16]; 1.64 (inactive) in assay [17]; 0.212 (inactive) in assay [18]; -0.417 in assay [19]. Also, the composite z-score in assay [14] is -0.485 (inactive); in assay [20], -0.144.
Consider `COc1ccc([Si](C)(C)[C@H]2[C@H](CCO)O[C@@]3(C(=O)N(Cc4ccc(N5CCOC5=O)cc4)c4ccccc43)[C@@H]2C)cc1`, for which the z-score is -0.108 in assay [1]; 0.684 in [2]; -0.591 in [3]; -2.54 in [4]; -3.98 in assay [5]; 0.137 in [6]. Moreover, the z-score in [7] was 1.82 (inactive); in assay [8], -0.992; in assay [9], -1.49; in assay [10] it was -1.54 (inactive); in assay [11] it was -0.667; in assay [12], 2.47 (inactive). For the same molecule, the z-score in [13] was -2.66 (inactive); in assay [15], 2.02 (inactive); in assay [16] it was 5.44 (inactive); in assay [17], 1.32 (inactive); in assay [18], 0.714 (inactive); in assay [19] it was -2.06. In addition, the composite z-score in assay [14] is 1.02 (inactive); in assay [20] it was -0.0206.
For `C=C(CCCC)C(=O)CC[C@H](OC(=O)c1cccnc1)c1ccc(CO)o1`, the z-score in assay [1] is -0.489; in assay [2] it was -0.175; in assay [3], 0.0768; in [4] it was 0.187; in [5], -0.0395; in assay [6], -1.48. The z-score in [7] was -0.572 (inactive); in assay [8], -0.577; in [9], -0.283; in assay [10], -0.0291 (inactive); in [11] it was -0.476; in assay [12], -1.58 (inactive). In addition, the z-score in assay [13] is -0.464 (inactive); in [15], 1.45 (inactive); in assay [16], -0.497 (inactive); in [17] it was -0.47 (inactive); in assay [18], -0.34 (inactive); in assay [19], -0.643. Also, the composite z-score in [14] is -0.826 (inactive); in [20], 0.0343.
In the case of `COCCCNC(=O)[C@@]1(Sc2ccc(C)cc2)CC(=O)N(C2CCCCC2)[C@@H]1c1ccc(CO)cc1I`, the z-score was 0.564 in assay [1]; -0.363 in assay [2]; 0.0565 in [3]; -2.54 in assay [4]; -2.33 in assay [5]; 0.634 in assay [6]. Also, the z-score in [7] is -0.201 (inactive); in assay [8], -0.126; in [9], -1.24; in assay [10], 0.804 (inactive); in assay [11], 0.5; in assay [12] it was -0.172 (inactive). Besides, the z-score is -0.326 (inactive) in assay [13]; 0.627 (inactive) in [15]; -1.09 (inactive) in assay [16]; 0.16 (inactive) in assay [17]; 0.228 (inactive) in assay [18]; -1.66 in [19]. Also, the composite z-score was 0.335 (inactive) in assay [14] and -0.328 in assay [20].
In the case of `CC(C)c1ccc(NN2C(C(O)C(C)C)C=CC3C(=O)N(c4ccccc4)C(=O)C32)cc1` (stereo not given), the z-score was -0.149 in [1]; -0.0009 in assay [2]; -0.463 in assay [3]; -0.871 in [4]; -0.542 in assay [5]; -0.419 in assay [6]. The z-score in assay [7] is -1.52 (inactive); in [8], -0.692; in [9], 0.54; in [10], -1.28 (inactive); in assay [11] it was -1.65; in assay [12] it was -0.619 (inactive). Also, the z-score is -0.331 (inactive) in [13]; 0.711 (inactive) in assay [15]; 1.57 (inactive) in assay [16]; 0.0582 (inactive) in assay [17]; -0.303 (inactive) in assay [18]; 0.0438 in assay [19]. The composite z-score in assay [14] is 0.974 (inactive); in assay [20], 0.132.
As for `CCC[C@@H]1[C@@H](Sc2ccccc2)[C@@H](C(=O)O)[C@H](c2ccc(C)cc2)N1S(=O)(=O)c1ccc(C)cc1`, the z-score in assay [1] was -0.861; in assay [2] it was -0.571; in assay [3] it was 0.699; in assay [4] it was 0.116; in [5] it was -2.59; in assay [6], -0.772. The z-score in [7] is 1.41 (inactive); in [8] it was -0.134; in assay [9], -1.64; in [10], -0.856 (inactive); in [11], -0.428; in assay [12], -1.99 (inactive). The z-score was -0.0959 (inactive) in assay [13]; 0.257 (inactive) in assay [15]; -0.122 (inactive) in assay [16]; -0.008 (inactive) in assay [17]; 0.329 (inactive) in [18]; -0.862 in assay [19]. Also, the composite z-score in assay [14] is -1.04 (inactive); in assay [20] it was -0.0062.

These data come from PubChem BioAssay.
